Experimental data as given in PubChem BioAssay.
For some of these results: Results with a measured potency or affinity are listed apart. Activity calls are given as the source filed them.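 The calls were made as follows, unless noted: active = hit in primary screen, with calcium signal over 5 SD above buffer well mean in both duplicates; inactive = the rest.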

Assays:
[1] = test system: TRPC4 beta (transient receptor potential cation channel C4), mouse; assay: TRPC4 cation channel opening, retest – cell-based, Fluo4 calcium, HEK293 TRPC4beta/mu-opioid, duplicates, 10 µM, confirmation (AID 2426;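 active = fluorescence ratio normalized to control raised more than 50% in primary screen plus both repeat runs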;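 as to activation: percent rise of integrated ratio over buffer wells lacking compound which define 0%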); conditions: Fluo4 calcium fluorescence, at 10 µM; hits give high values
[2] = test system: transient receptor potential cation channel C4 beta (TRPC4), mouse; assay: TRPC4 cation channel opening, second retest – cell-based, second round, Fluo4, HEK293 TRPC4beta/mu-opioid, 1 µM, confirmation (AID 2461;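 active = primary screen active and over 50% activation in each of two duplicate runs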;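 as to activation: 0% = wells without test compound as baseline of integrated fluorescence ratio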); conditions: Fluo4 calcium fluorescence, at 1 µM; hits give high values
[3] = test system: TRPC4 (transient receptor potential cation channel C4 beta), mouse; assay: potentiation of DAMGO EC20 TRPC4 response – cell-based, second round, Fluo-4, HEK293 TRPC4beta/mu-opioid, 1 µM, confirmation (AID 2554;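 active = primary screen hit whose fluorescence ratio, in both repeats, exceeds the weak agonist control mean by 3 SD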); conditions: DAMGO EC20, Fluo-4 calcium flux, at 1 µM; hits give high values
[4] = test system: TRPC4 beta (transient receptor potential cation channel C4), mouse; assay: potentiation of DAMGO EC20 TRPC4 response – cell-based, Fluo-4, HEK293 TRPC4beta/mu-opioid, confirmation (AID 2555;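 active = primary screen hit whose calcium fluorescence ratio, in both repeats, exceeds the weak agonist control mean by 3 SD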); conditions: DAMGO EC20, Fluo-4 calcium flux, at 10 µM; hits give high values
[5] = biological target: Short transient receptor potential channel 4 (Mus musculus) (UniProt Q9QUQ5); assay: blockers of DAMGO-evoked TRPC4 calcium flux – cell-based, Fluo4, HEK293 TRPC4beta/mu-opioid, confirmation (AID 2636;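 active = calcium signal cut by more than 3 SD below the full-agonist control yet still positive, in both repeats and the earlier primary screen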); conditions: at 10 µM; hits give high values
Sequence of Short transient receptor potential channel 4 (Mus musculus) (Q9QUQ5 whole entry, looked up): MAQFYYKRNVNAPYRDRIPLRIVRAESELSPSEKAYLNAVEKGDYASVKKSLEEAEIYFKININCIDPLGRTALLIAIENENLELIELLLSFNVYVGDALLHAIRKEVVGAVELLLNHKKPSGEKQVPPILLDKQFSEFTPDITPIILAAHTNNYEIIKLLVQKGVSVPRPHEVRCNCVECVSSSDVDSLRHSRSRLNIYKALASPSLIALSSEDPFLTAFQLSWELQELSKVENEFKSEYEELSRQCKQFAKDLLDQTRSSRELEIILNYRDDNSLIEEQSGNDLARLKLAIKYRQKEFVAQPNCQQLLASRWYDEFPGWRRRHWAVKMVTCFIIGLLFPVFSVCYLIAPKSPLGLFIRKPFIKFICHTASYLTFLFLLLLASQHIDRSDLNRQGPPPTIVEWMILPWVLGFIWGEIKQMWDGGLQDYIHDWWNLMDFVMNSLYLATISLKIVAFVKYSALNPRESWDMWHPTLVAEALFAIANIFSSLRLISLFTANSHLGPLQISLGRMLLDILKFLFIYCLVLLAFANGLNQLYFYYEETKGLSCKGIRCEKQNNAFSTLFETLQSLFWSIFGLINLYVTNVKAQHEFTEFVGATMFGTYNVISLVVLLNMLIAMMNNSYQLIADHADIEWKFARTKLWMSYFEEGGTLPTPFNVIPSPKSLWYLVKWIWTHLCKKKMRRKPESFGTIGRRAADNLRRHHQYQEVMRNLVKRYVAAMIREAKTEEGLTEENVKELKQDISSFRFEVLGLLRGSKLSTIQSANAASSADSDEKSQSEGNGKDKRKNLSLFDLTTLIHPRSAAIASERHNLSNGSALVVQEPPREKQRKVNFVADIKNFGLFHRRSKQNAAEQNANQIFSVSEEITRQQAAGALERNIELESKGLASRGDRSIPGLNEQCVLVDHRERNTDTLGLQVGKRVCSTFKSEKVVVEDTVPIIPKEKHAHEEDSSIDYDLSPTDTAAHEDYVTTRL

[6] = biological target: Short transient receptor potential channel 4 (Mus musculus) (UniProt Q9QUQ5); assay: blockers of DAMGO-evoked TRPC4 calcium flux – cell-based, second round, Fluo4, HEK293 TRPC4beta/mu-opioid, 1 µM, confirmation (AID 2637;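 active = calcium signal ratio cut to more than 3 SD under the fully stimulated control mean yet still positive, in both repeats and the primary screen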;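 as to inhibition: percent of integrated ratio relative to wells lacking test compound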); conditions: at 1 µM; hits give high values
[7] = biological target: Short transient receptor potential channel 4 (Mus musculus) (UniProt Q9QUQ5); assay: potentiation of DAMGO-evoked TRPC4 calcium signal – cell-based, HEK293 TRPC4/mu-opioid, Fluo-4 calcium, EC20 DAMGO, dose response (AID 434941;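 active = earlier screen potentiator hit that boosts the TRPC4 ion channel at some dose, with a dose response; inactive = no potentiation, no dose response, or not a prior hit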;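 also: calcium entry triggered by an EC20 dose of DAMGO at the co-expressed mu-opioid receptor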)
[8] = biological target: Short transient receptor potential channel 4 (Mus musculus) (UniProt Q9QUQ5); assay: block of DAMGO-driven TRPC4 calcium entry – cell-based, HEK293 TRPC4/mu-opioid, Fluo-4 calcium, dose response (AID 434942;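 active = primary screen inhibitor hit that blocks the TRPC4 channel at some tested dose, yielding a dose curve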)
[9] = biological target: Short transient receptor potential channel 6 (Mus musculus) (UniProt Q61143); assay: TRPC6 blockade by TRPC4 inhibitor hits – cell-based, HEK293, membrane potential dye, duplicate, selectivity assay for TRPC4 inhibitor project, confirmation (AID 434948;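 active = active in primary screen and both duplicates, each dropping signal beyond three positive-control SD with fluorescence still positive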); conditions: HEK293 TRPC6, membrane potential dye fluorescence, at 10 µM, stimulated with maximal-effect acetylcholine; hits give high values
Sequence of Short transient receptor potential channel 6 (Mus musculus) (Q61143 whole entry, looked up): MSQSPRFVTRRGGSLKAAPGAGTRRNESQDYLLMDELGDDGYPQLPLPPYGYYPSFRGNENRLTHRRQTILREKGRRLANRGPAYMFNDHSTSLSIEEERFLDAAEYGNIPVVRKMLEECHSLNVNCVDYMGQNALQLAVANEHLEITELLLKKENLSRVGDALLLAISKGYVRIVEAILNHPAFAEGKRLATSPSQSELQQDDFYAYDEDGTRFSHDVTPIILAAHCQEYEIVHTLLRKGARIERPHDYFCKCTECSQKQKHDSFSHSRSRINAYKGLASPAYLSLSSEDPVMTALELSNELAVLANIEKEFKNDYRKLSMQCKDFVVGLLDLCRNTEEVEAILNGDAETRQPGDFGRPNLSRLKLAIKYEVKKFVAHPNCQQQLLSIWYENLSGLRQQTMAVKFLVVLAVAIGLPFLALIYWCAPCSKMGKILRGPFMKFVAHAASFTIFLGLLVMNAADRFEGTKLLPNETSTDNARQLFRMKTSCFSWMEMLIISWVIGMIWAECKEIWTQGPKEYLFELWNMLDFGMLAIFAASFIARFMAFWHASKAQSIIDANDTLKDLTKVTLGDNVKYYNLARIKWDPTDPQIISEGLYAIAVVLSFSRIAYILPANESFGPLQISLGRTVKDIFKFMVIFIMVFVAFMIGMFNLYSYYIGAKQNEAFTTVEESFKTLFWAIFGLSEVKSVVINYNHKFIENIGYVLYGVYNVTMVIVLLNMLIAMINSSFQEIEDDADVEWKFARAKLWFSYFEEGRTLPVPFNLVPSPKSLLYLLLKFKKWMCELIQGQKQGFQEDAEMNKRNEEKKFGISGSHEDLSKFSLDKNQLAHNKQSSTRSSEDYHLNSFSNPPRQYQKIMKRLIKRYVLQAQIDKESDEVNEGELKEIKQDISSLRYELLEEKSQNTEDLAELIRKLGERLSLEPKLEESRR

[10] = biological target: Short transient receptor potential channel 6 (Mus musculus) (UniProt Q61143); assay: TRPC6 opening by TRPC4 activator hits – cell-based, HEK293, membrane potential dye, duplicate, selectivity assay for TRPC4 activator project, confirmation (AID 434950;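 active = membrane potential signal rise above negative control mean plus 3 SD in both duplicates, also active in the earlier TRPC4 screen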;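 as to activation: 0% = buffer only wells and 100% = acetylcholine maximal-effect wells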); conditions: HEK293 TRPC6, membrane potential fluorescence, at 10 µM; activation: hits give high values; outcome: activation
[11] = biological target: Short transient receptor potential channel 6 (Mus musculus) (UniProt Q61143); assay: positive modulators of mouse TRPC6 channel – HEK293 cells, membrane potential dye, duplicate, selectivity assay for TRPC4 potentiator project, confirmation (AID 434952;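 active = compound raising the membrane signal above positive-control mean plus 3 SD in both repeats, and a primary screen hit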); conditions: HEK293 TRPC6, membrane potential dye fluorescence, at 10 µM, maximal acetylcholine added after compound; hits give high values
[12] = biological target: Short transient receptor potential channel 4 (Mus musculus) (UniProt Q9QUQ5); assay: calcium flux activators in TRPC4/5HT1a cells, counter-screen for TRPC4 activator project, cell-based, second counter screen, HEK293 TRPC4/5HT1a, Fluo-4 (AID 434977;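 active = calcium signal rise above buffer-control mean plus 5 SD in both duplicates, and also a hit in the primary screen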;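 as to activation: plate controls were assay buffer for no effect and maximal serotonin response for full effect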); conditions: Fluo-4 calcium flux, at 10 µM; hits give high values
[13] = serotonin-gated TRPC4 signal block – cell-based, second counter screen, HEK293 TRPC4/5HT1a, Fluo-4, counter-screen for TRPC4 inhibitor project, confirmation (AID 434978;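 active = primary screen active whose calcium signal fell more than 3 SD beyond the full-serotonin control mean in both duplicate plates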;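 as to outcome: serotonin given first at submaximal then at maximal dose after compound preincubation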); conditions: Fluo-4 calcium flux, at 10 µM, serotonin added to trigger calcium flux; hits give high values
[14] = test system: TRPC4 (mouse), co-expressed with 5HT1a in HEK293; assay: enhancement of serotonin-evoked TRPC4 response – cell-based, second counter screen, HEK293 TRPC4/5HT1a, Fluo-4, counter-screen for TRPC4 potentiator project, confirmation (AID 434979;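 active = signal rise over 3 SD above mean of control wells given weak agonist, in both repeats and first screen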); conditions: Fluo-4 calcium flux, at 10 µM, serotonin added at its EC20 dose; hits give high values
[15] = nonspecific calcium rise without TRPC4 – cell-based, HEK293 mu-opioid receptor line, counter-screen for TRPC4 activator project, confirmation (AID 449723); conditions: HEK293 mu-opioid cells, Fluo-4 calcium fluorescence, at 10 µM; hits give high values;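 also: counter screen cells carry the mu-opioid receptor alone and lack TRPC4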
[16] = nonspecific potentiation of DAMGO calcium response – cell-based, HEK293 mu-opioid receptor line, counter-screen for TRPC4 allosteric potentiator project, confirmation (AID 449724;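 active = calcium signal rise more than 3 SD above the low-dose agonist control mean, in both duplicate plates and the primary screen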); conditions: HEK293 mu-opioid receptor cells, Fluo-4 calcium flux, at 10 µM, compound added before EC20 DAMGO stimulus; hits give high values
[17] = nonspecific flux increase, KCNQ1-free cells – parental CHO cells, counter-screen for KCNQ1 potentiator project (AID 493006;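 active = duplicate-averaged activation above buffer control mean plus 5 SD of those controls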;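 as to activation: fluorescence ratio of max minus min over baseline after K+ and Tl+ depolarization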); conditions: parental CHO-K1 cells, FluxOR thallium flux, at 10 µM; hits give high values
[18] = biological target: Potassium voltage-gated channel subfamily KQT member 1 (Homo sapiens) (UniProt P51787); assay: enhancement of KCNQ1 channel thallium flux – FluxOR thallium flux, CHO cells, duplicates, confirmation (AID 493007;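 active = potentiation averaged over duplicate wells exceeding buffer-only control mean by more than 3 SD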;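 as to outcome: cells depolarized by a potassium plus thallium sulfate stimulus after compound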;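 as to potentiation: 0% = buffer-only wells and 100% = R-L3 activator control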); conditions: KCNQ1 cell line, FluxOR thallium flux fluorescence, at 10 µM; hits give high values, % of reference activator effect, buffer zero
Sequence of Potassium voltage-gated channel subfamily KQT member 1 (Homo sapiens) (P51787 whole entry, looked up): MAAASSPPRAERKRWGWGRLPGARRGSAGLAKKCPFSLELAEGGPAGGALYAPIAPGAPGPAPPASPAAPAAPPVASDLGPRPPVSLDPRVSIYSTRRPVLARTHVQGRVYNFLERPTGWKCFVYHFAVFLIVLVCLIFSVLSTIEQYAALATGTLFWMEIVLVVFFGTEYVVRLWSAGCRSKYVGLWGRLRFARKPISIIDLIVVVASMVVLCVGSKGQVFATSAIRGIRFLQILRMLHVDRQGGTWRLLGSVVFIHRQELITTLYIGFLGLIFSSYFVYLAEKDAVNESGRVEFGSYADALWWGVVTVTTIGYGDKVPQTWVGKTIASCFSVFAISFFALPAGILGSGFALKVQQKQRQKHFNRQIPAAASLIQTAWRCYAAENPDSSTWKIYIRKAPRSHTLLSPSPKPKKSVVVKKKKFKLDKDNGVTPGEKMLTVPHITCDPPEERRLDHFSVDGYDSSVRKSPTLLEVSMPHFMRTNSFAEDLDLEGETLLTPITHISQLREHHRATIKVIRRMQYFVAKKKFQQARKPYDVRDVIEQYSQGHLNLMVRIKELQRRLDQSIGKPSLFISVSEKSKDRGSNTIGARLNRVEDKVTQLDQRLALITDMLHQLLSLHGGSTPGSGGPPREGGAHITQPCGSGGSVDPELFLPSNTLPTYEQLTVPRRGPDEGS

[19] = biological target: Potassium voltage-gated channel subfamily KQT member 2 (Rattus norvegicus) (UniProt O88943); assay: KCNQ2 thallium flux enhancement – KCNQ2-CHO-K1 cells, selectivity assay for KCNQ1 potentiator project (AID 493009;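 active = mean duplicate potentiation above the buffer control mean plus 5 SD of buffer wells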;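 also: assay conditions were tuned for KCNQ1 rather than KCNQ2 modulators; signal is max minus min fluorescence divided by baseline after thallium stimulus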); conditions: FluxOR thallium flux fluorescence, at 10 µM; hits give high values, scaled: buffer 0, activator control 100
Sequence of Potassium voltage-gated channel subfamily KQT member 2 (Rattus norvegicus) (O88943 whole entry, looked up): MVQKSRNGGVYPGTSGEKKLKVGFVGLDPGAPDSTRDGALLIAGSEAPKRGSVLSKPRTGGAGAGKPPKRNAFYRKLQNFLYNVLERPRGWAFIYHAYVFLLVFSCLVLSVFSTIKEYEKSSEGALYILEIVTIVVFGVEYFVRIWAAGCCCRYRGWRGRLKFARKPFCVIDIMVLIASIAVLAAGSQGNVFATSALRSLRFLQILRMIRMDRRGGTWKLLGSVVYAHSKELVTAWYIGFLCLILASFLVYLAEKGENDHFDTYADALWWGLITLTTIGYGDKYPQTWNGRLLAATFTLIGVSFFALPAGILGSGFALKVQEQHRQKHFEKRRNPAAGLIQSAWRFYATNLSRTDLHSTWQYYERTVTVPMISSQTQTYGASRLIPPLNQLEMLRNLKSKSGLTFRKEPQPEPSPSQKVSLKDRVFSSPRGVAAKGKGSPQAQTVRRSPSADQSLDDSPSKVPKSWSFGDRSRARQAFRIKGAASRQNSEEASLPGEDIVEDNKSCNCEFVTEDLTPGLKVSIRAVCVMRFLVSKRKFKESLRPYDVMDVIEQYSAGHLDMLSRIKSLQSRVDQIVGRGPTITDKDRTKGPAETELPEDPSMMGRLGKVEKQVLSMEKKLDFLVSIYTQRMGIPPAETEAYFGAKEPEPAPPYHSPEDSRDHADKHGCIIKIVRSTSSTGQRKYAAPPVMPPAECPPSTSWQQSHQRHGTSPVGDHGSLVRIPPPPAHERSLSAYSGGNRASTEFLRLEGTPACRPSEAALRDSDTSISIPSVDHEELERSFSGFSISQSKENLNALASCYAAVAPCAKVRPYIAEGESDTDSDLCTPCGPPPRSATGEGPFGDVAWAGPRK

[20] = biological target: Potassium voltage-gated channel subfamily KQT member 1 (Homo sapiens) (UniProt P51787); assay: KCNQ1 activators by electrophysiology – IonWorks patch clamp, KCNQ1-CHO cells, orthogonal assay for KCNQ1 potentiator project, confirmation (AID 493184;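 active = current rise at least 3 SD above the untreated control mean in each of two repeat wells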); conditions: automated patch clamp current, at 10 µM; hits give high values

Cc1cccc(C(=O)NC(=S)NNC(=O)c2ccccc2Cl)c1
inactive: outcome [2] | outcome [3] | outcome [4] | outcome [5] | outcome [6] | outcome [7] | outcome [8] | outcome [9] | outcome [11] | outcome [13] | outcome [14] | outcome [16] | outcome [17] | outcome [20]
active: activation [1] 201% | activation [10] 34% | activation [12] 138% | activation [15] 85.8% | potentiation [18] 50.5% | potentiation [19] 158%

O=C(NC1CC1)C1=C[C@H](C2CCCCC2)C[C@H](OCc2ccc(CO)cc2)O1
active: activation [1] 337% | inhibition [5] 75% | activation [10] 41% | activation [12] 131% | inhibition [13] 9.94%
inactive: outcome [2] | outcome [3] | outcome [4] | outcome [6] | outcome [7] | outcome [9] | outcome [11] | outcome [14] | outcome [15] | outcome [16]

OC1(c2ccccc2)CN(c2ccccc2)C2=[N+]1CCS2 (stereo unspecified)
inactive: outcome [1] | outcome [2] | outcome [3] | outcome [4] | outcome [6] | outcome [7] | outcome [9] | outcome [11] | outcome [12] | outcome [13] | outcome [14] | outcome [15] | outcome [16]
active: inhibition [5] 89% | activation [10] 34%

CC(=O)Nc1ccc(C2(c3ccc(NC(C)=O)cc3)C(=O)Nc3ccccc32)cc1
active: inhibition [5] 83% | inhibition [6] 61% | activation [10] 30%
inactive: outcome [1] | outcome [2] | outcome [3] | outcome [4] | outcome [7] | outcome [9] | outcome [11] | outcome [12] | outcome [13] | outcome [14] | outcome [15] | outcome [16]

COc1ccc(C(=O)NC(=S)NNC(=O)c2cccc(C)c2)cc1
inactive: outcome [2] | outcome [3] | outcome [4] | outcome [5] | outcome [6] | outcome [7] | outcome [8] | outcome [9] | outcome [11] | outcome [13] | outcome [14] | outcome [16] | outcome [17] | outcome [20]
active: activation [1] 142% | activation [10] 27% | activation [12] 133% | activation [15] 40.2% | potentiation [18] 128% | potentiation [19] 227%

Cc1ccccc1C(=O)NNC(=S)NC(=O)c1ccc(Cl)cc1Cl
inactive: outcome [2] | outcome [3] | outcome [4] | outcome [5] | outcome [6] | outcome [7] | outcome [8] | outcome [9] | outcome [11] | outcome [13] | outcome [14] | outcome [16] | outcome [17] | outcome [20]
active: activation [1] 293% | activation [10] 35% | activation [12] 182% | activation [15] 84.2% | potentiation [18] 117% | potentiation [19] 222%

CCCc1ccc(OCC(=O)NNC(=S)NC(=O)c2ccco2)cc1
inactive: outcome [1] | outcome [2] | outcome [3] | outcome [4] | outcome [5] | outcome [6] | outcome [7] | outcome [8] | outcome [9] | outcome [10] | outcome [11] | outcome [13] | outcome [14] | outcome [15] | outcome [16] | outcome [20]
active: activation [12] 46.5% | activation [17] 164% | potentiation [18] 79.5% | potentiation [19] 216%

Cc1onc(-c2ccccc2)c1C(=O)NNC(=S)NC(=O)/C=C/c1ccccc1
inactive: outcome [1] | outcome [2] | outcome [3] | outcome [4] | outcome [6] | outcome [7] | outcome [9] | outcome [11] | outcome [14] | outcome [16]
active: inhibition [5] 77% | activation [10] 32.5% | activation [12] 39.7% | inhibition [13] 19.2% | activation [15] 14.8%

CC(NCc1cc(Br)ccc1OCC(=O)NCc1ccccc1)c1ccccc1 (stereo unspecified)
inactive: outcome [1] | outcome [2] | outcome [3] | outcome [4] | outcome [6] | outcome [7] | outcome [9] | outcome [11] | outcome [12] | outcome [14] | outcome [15] | outcome [16]
active: inhibition [5] 100% | activation [10] 55% | inhibition [13] 35.1%

Cc1cccc(C(=O)NNC(=S)NC(=O)c2ccccc2)c1
active: activation [1] 230% | activation [10] 54.5% | activation [12] 153% | activation [15] 83.3% | potentiation [18] 74.5% | potentiation [19] 192%
inactive: outcome [2] | outcome [3] | outcome [4] | outcome [5] | outcome [6] | outcome [7] | outcome [8] | outcome [9] | outcome [11] | outcome [13] | outcome [14] | outcome [16] | outcome [17] | outcome [20]

CCN1/C(=C\c2ccc3ccccc3[n+]2CC)Sc2cc(C)ccc21
inactive: outcome [3] | outcome [5] | outcome [6] | outcome [7] | outcome [8] | outcome [9] | outcome [10] | outcome [11] | outcome [13]
active: activation [1] 544% | activation [2] 147% | potentiation [4] 18% | activation [12] 600% | potentiation [14] 110% | activation [15] 672% | activation [16] 27400%

O=c1c2c(-c3ccccc3)csc2ncn1/N=C/c1cccc([N+](=O)[O-])c1O
active: inhibition [5] 90% | inhibition [6] 39% | activation [12] 36.1% | inhibition [13] 27.2%
inactive: outcome [1] | outcome [2] | outcome [3] | outcome [4] | outcome [7] | outcome [9] | outcome [10] | outcome [11] | outcome [14] | outcome [15] | outcome [16]

CC1CCCN(CCOCCOc2ccccc2-c2ccccc2)C1 (stereo unspecified)
active: inhibition [5] 90% | inhibition [6] 53% | activation [10] 82% | inhibition [13] 30.7%
inactive: outcome [1] | outcome [2] | outcome [3] | outcome [4] | outcome [7] | outcome [9] | outcome [11] | outcome [12] | outcome [14] | outcome [15] | outcome [16]

CCCCC(=O)NNC(=S)NC(=O)C(c1ccccc1)c1ccccc1
active: activation [1] 122% | activation [10] 42% | activation [12] 96.7% | activation [15] 31.6%
inactive: outcome [2] | outcome [3] | outcome [4] | outcome [5] | outcome [6] | outcome [7] | outcome [8] | outcome [9] | outcome [11] | outcome [13] | outcome [14] | outcome [16] | outcome [17] | outcome [18] | outcome [19] | outcome [20]
